Assay [1] deals with Staphylococcus aureus. The assay can be described thus: Antibacterial activity against Staphylococcus aureus MRSA ATCC 43300 (CO-ADD:GP_020); MIC in CAMBH media using NBS plates, by Resazurin F(560/590). It is filed as functional. As to conditions: Concentration 20 uM, ASSAY_TEST Inhibition of Bacterial Growth, detection method Resazurin, Fluorescence (ex560/em590), MEDIA CAMHB, plate type 384well, CORNING #3640, time 18 hr. In general terms: The colour change of resazurin is a common sign of viable cells or microbes.

Assay [2] relates to Acinetobacter baumannii. The assay can be described thus: Antibacterial activity against Acinetobacter baumannii ATCC 19606 (CO-ADD:GN_034); MIC in CAMBH media using NBS plates, by Resazurin F(560/590). In kind it is functional. As to conditions: Concentration 20 uM, ASSAY_TEST Inhibition of Bacterial Growth, detection method Resazurin, Fluorescence (ex560/em590), MEDIA CAMHB, plate type 384well, CORNING #3640, time 18 hr.

Assay [3] relates to Escherichia coli. The assay can be described thus: Antibacterial activity against Escherichia coli ATCC 25922 (CO-ADD:GN_001); MIC in CAMBH media using NBS plates, by Resazurin F(560/590). It is filed as functional. As to conditions: Concentration 20 uM, ASSAY_TEST Inhibition of Bacterial Growth, detection method Resazurin, Fluorescence (ex560/em590), MEDIA CAMHB, plate type 384well, CORNING #3640, time 18 hr.

In assay [4] the test system is Klebsiella pneumoniae. As to conditions: Concentration 20 uM; ASSAY_TEST Inhibition of Bacterial Growth; detection method Absorption (OD600); MEDIA CAMHB; plate type 384well; NBS; CORNING #3640; time 18 hr.
For assay [5], the system named is Candida albicans. As to conditions: 20 µM.
For assay [6], the system named is Cryptococcus neoformans. As to conditions: Concentration 20 uM; ASSAY_TEST Inhibition of Fungal Growth; detection method Resazurin; Absorption (OD600-OD570); plate type 384well; NBS; CORNING #3640.

Results on 25 compounds are retold here after ChEMBL document CHEMBL4296182, “CO-ADD screening of NIH NCI Diversity Set V”.

Each structure is given as a SMILES string. For part of these data: Results with a measured potency or affinity are listed apart.

By Inhibition is commonly meant the change of the read-out against control, counted positive when it falls. For `c1ccc2c(c1)Nc1ccncc1S2`, the Inhibition is 6.69% in assay [1]; -7.03% in assay [2]; 3.1% in assay [3]; 3.6% in assay [4]; 2.27% in assay [5]; -9.93% in assay [6].

With `CCOC(=O)/C(C#N)=C\c1c[nH]c2ccccc12`, the Inhibition in assay [1] is -10.31%; in assay [2] it was -2.58%; in assay [3] it was -10.08%; in assay [4], 2.71%; in assay [5] it was 3.53%; in assay [6], 2.4%.

As to `Clc1ccccc1/C=C/c1ccnc2ccccc12`, the Inhibition in assay [1] is 12.2%; in assay [2], 3.17%; in assay [3], 1.57%; in assay [4], 12.59%; in assay [5], 30.4%; in assay [6], -3.47%.

`O=C(Nc1csnn1)c1csnn1`: the Inhibition in assay [1] was -7.63%; in assay [2], -6.51%; in assay [3], -0.35%; in assay [4], -1.22%; in assay [5], 2.96%; in assay [6], 1.57%.

Consider `NC(=O)c1ccccc1NC(=O)COc1ccc(Cl)cc1`, for which the Inhibition in assay [1] was 16.24%; in assay [2], 7.59%; in assay [3], 9.93%; in assay [4] it was 7.02%; in assay [5], 1.18%; in assay [6] it was -8.55%.

As to `CC1(C)CCSC(/C=C/c2ccccc2)=N1`, the Inhibition in assay [1] was 5.78%; in assay [2] it was 13.91%; in assay [3] it was -1.41%; in assay [4], 18.54%; in assay [5], 1.26%; in assay [6], -4.58%.

For the compound `Cc1cc(/C=C2\SC(=S)NC2=O)cc(C)c1O`, the Inhibition in assay [1] is -3.17%; in assay [2] it was -16.06%; in assay [3] it was 6.56%; in assay [4], 6.27%; in assay [5] it was 8.55%; in assay [6] it was -10.24%.

As for `CCN(CC)c1ccc(/C=C/c2cc(-c3ccccc3)c3ccccc3n2)cc1`, the Inhibition is 16.67% in assay [1]; 5.92% in assay [2]; 4.61% in assay [3]; 11.78% in assay [4]; 4.35% in assay [5]; -9.69% in assay [6].

`CN1CCC=C(C(=O)N2c3ccccc3Sc3ccc(Cl)cc32)C1.O=C(O)CCC(=O)O`: the Inhibition is 8.59% in assay [1]; -10% in assay [2]; 17.87% in assay [3]; -0.76% in assay [4]; -1.22% in assay [5]; -4.64% in assay [6].

In the case of `Oc1ccc2c(ccc3[nH]cnc32)c1`, the Inhibition was 7.97% in assay [1]; -12.34% in assay [2]; 17.76% in assay [3]; 18.56% in assay [4]; -0.43% in assay [5]; -9.86% in assay [6].

For the compound `O=C(Nc1ccccc1)Nc1ccccn1`, the Inhibition was 15.92% in assay [1]; -11.25% in assay [2]; 6.37% in assay [3]; 12.38% in assay [4]; 3.3% in assay [5]; -4.64% in assay [6].

`Cn1ncc2c(Nc3ccc(O)cc3)nc(Cl)nc21`: the Inhibition is 6.63% in assay [1]; 8.39% in assay [2]; 3.23% in assay [3]; 11.85% in assay [4]; 5.74% in assay [5]; -12.05% in assay [6].

On to `CNC(=O)OCN1C(=O)C2CC=CCC2C1=O` (stereo not given), for which the Inhibition in assay [1] is 7.25%; in assay [2] it was -15.92%; in assay [3], 10%; in assay [4], 2.19%; in assay [5], -1.86%; in assay [6], -13.88%.

As for `CC1=CC(=O)CC(C)(C)C1(O)/C=C/C(C)=C/C(=O)O` (stereo not given), the Inhibition was -9.32% in assay [1]; -14.23% in assay [2]; 1.66% in assay [3]; 3.67% in assay [4]; 5.51% in assay [5]; -3.67% in assay [6].

On to `Nc1ncnc2c1ncn2C1OC(CO)C(O)C1N` (stereo not given), for which the Inhibition in assay [1] is -5.5%; in assay [2], -14.65%; in assay [3], 5.58%; in assay [4], 3.14%; in assay [5], -0.11%; in assay [6], -5.11%.

Turning to `Cc1ccc(C)c(-n2c(-c3ccc(Br)cc3)cs/c2=N\C(=O)c2ccccc2F)c1`, the Inhibition in assay [1] was 15.56%; in assay [2], -6.11%; in assay [3], 6.4%; in assay [4], 8.65%; in assay [5], 4.24%; in assay [6], -4.37%.

With `COc1cc(C(=O)c2cocc2C(=O)c2ccc3c(c2)OCO3)cc(OC)c1OC`, the Inhibition was 27.15% in assay [1]; -6.33% in assay [2]; 12.62% in assay [3]; 6.01% in assay [4]; 3.29% in assay [5]; 14.1% in assay [6].

On to `C[C@H](CCC(=O)O)[C@H]1CC[C@@]2(C)[C@@H]3C(=O)C[C@H]4C(C)(C)[C@@H](O)CC[C@]4(C)[C@H]3C(=O)C[C@]12C`, for which the Inhibition in assay [1] was 2.14%; in assay [2], -2.92%; in assay [3] it was -3.17%; in assay [4] it was 11.41%; in assay [5], -2.24%; in assay [6], -2.42%.

Take `Nc1ccc(NC(=O)c2ccc(C(=O)Nc3ccc(N)cc3)cc2)cc1`: the Inhibition in assay [1] was 11.02%; in assay [2], -8.34%; in assay [3] it was 15.83%; in assay [4] it was 3.68%; in assay [5] it was 40.4%; in assay [6] it was 10.38%.

`CC1=C(C#N)C(C)(C)C(C#N)=C(C)N1`: the Inhibition in assay [1] is 13.81%; in assay [2] it was -13.23%; in assay [3] it was 8.21%; in assay [4] it was 8.84%; in assay [5], 0.55%; in assay [6], -14.16%.

As to `C#CCSc1nnnn1-c1ccc(Br)c(C)c1`, the Inhibition in assay [1] is 21.42%; in assay [2], 5.77%; in assay [3] it was 6.7%; in assay [4] it was 10.23%; in assay [5], 1.42%; in assay [6], -16.38%.

`COc1cc2c(NCCCCCO)ncnc2c(OC)c1OC`: the Inhibition in assay [1] was 13.68%; in assay [2], 10.53%; in assay [3] it was 6.4%; in assay [4], 13.53%; in assay [5], 0.91%; in assay [6], -4.07%.

As for `Clc1ccc(Nc2nnc(-c3ccc4c(c3)OCO4)o2)cc1`, the Inhibition is -8.18% in assay [1]; 6.42% in assay [2]; 9.52% in assay [3]; 10.29% in assay [4]; 4.12% in assay [5]; 44.25% in assay [6].

Regarding `O=C1c2ccccc2C(=O)c2c1cccc2-n1nnc2ccccc21`, the Inhibition in assay [1] was 8.87%; in assay [2], -5.95%; in assay [3] it was 13.14%; in assay [4], 0.02%; in assay [5], 0.12%; in assay [6], -17.13%.

In the case of `CCOC(=O)c1cnn2c(SC)ncnc12`, the Inhibition in assay [1] is 10.61%; in assay [2], 5.37%; in assay [3] it was -2.6%; in assay [4], 12.61%; in assay [5] it was 5.51%; in assay [6], -8.81%.
